Reference: the supplement of paper PMC4466140

B1: unnamed (peptide)
chain: EEEEEHPPLPARRKS

Target: AgAbp1
Experiment: SPOT peptide array binding signal intensity (averaged, normalized) (arbitrary units (background-subtracted, floor 0; scale differs between SH3 domains)); higher = stronger binding of the SH3 domain to the peptide
In short: (§1)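 SH3 domains from four yeast species were expressed as GST fusions in E. coli BL21(DE3) and purified on glutathione Sepharose. Each was incubated at 10 μg/ml overnight at 4°C in TBS-based blocking buffer on cellulose membranes bearing synthetic 15-mer peptides, in which serines replaced cysteines. Bound protein was detected with anti-GST antibody, an HRP anti-mouse secondary and luminol, then imaged and quantified with Genespotter. The binding signal is the normalized, background-subtracted spot intensity averaged over replicates, in arbitrary units that are not the same from one domain to another.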

| Binder | SPOT peptide array binding signal intensity |
| --- | --- |
| B1 | ≤ 0 |

Target: AgBbc1
Experiment: as above
In short: as §1

| Binder | SPOT peptide array binding signal intensity |
| --- | --- |
| B1 | 23.2 |

Target: AgBem1-D1
Experiment: as above
In short: as §1

| Binder | SPOT peptide array binding signal intensity |
| --- | --- |
| B1 | ≤ 0 |

Target: AgBzz1-D1
Experiment: as above
In short: as §1

| Binder | SPOT peptide array binding signal intensity |
| --- | --- |
| B1 | 9 |

Target: AgBzz1-D2
Experiment: as above
In short: as §1

| Binder | SPOT peptide array binding signal intensity |
| --- | --- |
| B1 | 27.5 |

Target: AgCyk3
Experiment: as above
In short: as §1

| Binder | SPOT peptide array binding signal intensity |
| --- | --- |
| B1 | ≤ 0 |

Target: AgFus1
Experiment: as above
In short: as §1

| Binder | SPOT peptide array binding signal intensity |
| --- | --- |
| B1 | ≤ 0 |

Target: AgHof1
Experiment: as above
In short: as §1

| Binder | SPOT peptide array binding signal intensity |
| --- | --- |
| B1 | 3 |

Target: AgHse1
Experiment: as above
In short: as §1

| Binder | SPOT peptide array binding signal intensity |
| --- | --- |
| B1 | 3.5 |

Target: AgLsb1
Experiment: as above
In short: as §1

| Binder | SPOT peptide array binding signal intensity |
| --- | --- |
| B1 | 20.5 |

Target: AgLsb4
Experiment: as above
In short: as §1

| Binder | SPOT peptide array binding signal intensity |
| --- | --- |
| B1 | 7880 |

Target: AgMyo5
Experiment: as above
In short: as §1

| Binder | SPOT peptide array binding signal intensity |
| --- | --- |
| B1 | 0.5 |

Target: AgNbp2
Experiment: as above
In short: as §1

| Binder | SPOT peptide array binding signal intensity |
| --- | --- |
| B1 | ≤ 0 |

Target: AgRvs167
Experiment: as above
In short: as §1

| Binder | SPOT peptide array binding signal intensity |
| --- | --- |
| B1 | 61 |

Target: AgSho1
Experiment: as above
In short: as §1

| Binder | SPOT peptide array binding signal intensity |
| --- | --- |
| B1 | 8 |

Target: AgSla1-D1-D2
Experiment: as above
In short: as §1

| Binder | SPOT peptide array binding signal intensity |
| --- | --- |
| B1 | 4.5 |

Target: AgSla1-D3
Experiment: as above
In short: as §1

| Binder | SPOT peptide array binding signal intensity |
| --- | --- |
| B1 | ≤ 0 |

Target: CaAbp1-D1
Experiment: as above
In short: as §1

| Binder | SPOT peptide array binding signal intensity |
| --- | --- |
| B1 | 8.5 |

Target: CaAbp1-D2
Experiment: as above
In short: as §1

| Binder | SPOT peptide array binding signal intensity |
| --- | --- |
| B1 | ≤ 0 |

Target: CaBbc1
Experiment: as above
In short: as §1

| Binder | SPOT peptide array binding signal intensity |
| --- | --- |
| B1 | 50.5 |

Target: CaBem1-D1
Experiment: as above
In short: as §1

| Binder | SPOT peptide array binding signal intensity |
| --- | --- |
| B1 | ≤ 0 |

Target: CaBzz1-D1
Experiment: as above
In short: as §1

| Binder | SPOT peptide array binding signal intensity |
| --- | --- |
| B1 | ≤ 0 |

Target: CaBzz1-D2
Experiment: as above
In short: as §1

| Binder | SPOT peptide array binding signal intensity |
| --- | --- |
| B1 | ≤ 0 |

Target: CaCyk3
Experiment: as above
In short: as §1

| Binder | SPOT peptide array binding signal intensity |
| --- | --- |
| B1 | ≤ 0 |

Target: CaFus1
Experiment: as above
In short: as §1

| Binder | SPOT peptide array binding signal intensity |
| --- | --- |
| B1 | 9.5 |

Target: CaHof1
Experiment: as above
In short: as §1

| Binder | SPOT peptide array binding signal intensity |
| --- | --- |
| B1 | 8.5 |

Target: CaHse1
Experiment: as above
In short: as §1

| Binder | SPOT peptide array binding signal intensity |
| --- | --- |
| B1 | 13 |

Target: CaLsb1
Experiment: as above
In short: as §1

| Binder | SPOT peptide array binding signal intensity |
| --- | --- |
| B1 | 10.8 |

Target: CaLsb4
Experiment: as above
In short: as §1

| Binder | SPOT peptide array binding signal intensity |
| --- | --- |
| B1 | 5520 |

Target: CaMyo5
Experiment: as above
In short: as §1

| Binder | SPOT peptide array binding signal intensity |
| --- | --- |
| B1 | 1.75 |

Target: CaNbp2
Experiment: as above
In short: as §1

| Binder | SPOT peptide array binding signal intensity |
| --- | --- |
| B1 | ≤ 0 |

Target: CaRvs167
Experiment: as above
In short: as §1

| Binder | SPOT peptide array binding signal intensity |
| --- | --- |
| B1 | 408 |

Target: CaRvs167-3
Experiment: as above
In short: as §1

| Binder | SPOT peptide array binding signal intensity |
| --- | --- |
| B1 | 6.5 |

Target: CaSho1
Experiment: as above
In short: as §1

| Binder | SPOT peptide array binding signal intensity |
| --- | --- |
| B1 | ≤ 0 |

Target: CaSla1-D1-D2
Experiment: as above
In short: as §1

| Binder | SPOT peptide array binding signal intensity |
| --- | --- |
| B1 | ≤ 0 |

Target: CaSla1-D3
Experiment: as above
In short: as §1

| Binder | SPOT peptide array binding signal intensity |
| --- | --- |
| B1 | ≤ 0 |

Target: ScAbp1
Experiment: as above
In short: as §1

| Binder | SPOT peptide array binding signal intensity |
| --- | --- |
| B1 | ≤ 0 |

Target: ScBbc1
Experiment: as above
In short: as §1

| Binder | SPOT peptide array binding signal intensity |
| --- | --- |
| B1 | 6.25 |

Target: ScBem1-D1
Experiment: as above
In short: as §1

| Binder | SPOT peptide array binding signal intensity |
| --- | --- |
| B1 | 0.5 |

Target: ScBzz1-D1
Experiment: as above
In short: as §1

| Binder | SPOT peptide array binding signal intensity |
| --- | --- |
| B1 | 16 |

Target: ScBzz1-D2
Experiment: as above
In short: as §1

| Binder | SPOT peptide array binding signal intensity |
| --- | --- |
| B1 | 27.5 |

Target: ScCyk3
Experiment: as above
In short: as §1

| Binder | SPOT peptide array binding signal intensity |
| --- | --- |
| B1 | ≤ 0 |

Target: ScFus1
Experiment: as above
In short: as §1

| Binder | SPOT peptide array binding signal intensity |
| --- | --- |
| B1 | 4 |

Target: ScHof1
Experiment: as above
In short: as §1

| Binder | SPOT peptide array binding signal intensity |
| --- | --- |
| B1 | 4.25 |

Target: ScHse1
Experiment: as above
In short: as §1

| Binder | SPOT peptide array binding signal intensity |
| --- | --- |
| B1 | ≤ 0 |

Target: ScLsb1
Experiment: as above
In short: as §1

| Binder | SPOT peptide array binding signal intensity |
| --- | --- |
| B1 | 444 |

Target: ScLsb2
Experiment: as above
In short: as §1

| Binder | SPOT peptide array binding signal intensity |
| --- | --- |
| B1 | 17 |

Target: ScLsb3
Experiment: as above
In short: as §1

| Binder | SPOT peptide array binding signal intensity |
| --- | --- |
| B1 | 9930 |

Target: ScLsb4
Experiment: as above
In short: as §1

| Binder | SPOT peptide array binding signal intensity |
| --- | --- |
| B1 | 3690 |

Target: ScMyo3
Experiment: as above
In short: as §1

| Binder | SPOT peptide array binding signal intensity |
| --- | --- |
| B1 | ≤ 0 |

Target: ScMyo5
Experiment: as above
In short: as §1

| Binder | SPOT peptide array binding signal intensity |
| --- | --- |
| B1 | ≤ 0 |

Target: ScNbp2
Experiment: as above
In short: as §1

| Binder | SPOT peptide array binding signal intensity |
| --- | --- |
| B1 | ≤ 0 |

Target: ScPex13
Experiment: as above
In short: as §1

| Binder | SPOT peptide array binding signal intensity |
| --- | --- |
| B1 | 656 |

Target: ScRvs167
Experiment: as above
In short: as §1

| Binder | SPOT peptide array binding signal intensity |
| --- | --- |
| B1 | 1940 |

Target: ScSho1
Experiment: as above
In short: as §1

| Binder | SPOT peptide array binding signal intensity |
| --- | --- |
| B1 | ≤ 0 |

Target: ScSla1-D1-D2
Experiment: as above
In short: as §1

| Binder | SPOT peptide array binding signal intensity |
| --- | --- |
| B1 | 102 |

Target: ScSla1-D3
Experiment: as above
In short: as §1

| Binder | SPOT peptide array binding signal intensity |
| --- | --- |
| B1 | ≤ 0 |

Target: SpAbp1-D1
Experiment: as above
In short: as §1

| Binder | SPOT peptide array binding signal intensity |
| --- | --- |
| B1 | ≤ 0 |

Target: SpBbc1
Experiment: as above
In short: as §1

| Binder | SPOT peptide array binding signal intensity |
| --- | --- |
| B1 | 1.5 |

Target: SpBzz1-D1
Experiment: as above
In short: as §1

| Binder | SPOT peptide array binding signal intensity |
| --- | --- |
| B1 | 17 |

Target: SpBzz1-D2
Experiment: as above
In short: as §1

| Binder | SPOT peptide array binding signal intensity |
| --- | --- |
| B1 | 2 |

Target: SpCyk3
Experiment: as above
In short: as §1

| Binder | SPOT peptide array binding signal intensity |
| --- | --- |
| B1 | ≤ 0 |

Target: SpHof1
Experiment: as above
In short: as §1

| Binder | SPOT peptide array binding signal intensity |
| --- | --- |
| B1 | 0.5 |

Target: SpHof1-2
Experiment: as above
In short: as §1

| Binder | SPOT peptide array binding signal intensity |
| --- | --- |
| B1 | 1 |

Target: SpHof1-3
Experiment: as above
In short: as §1

| Binder | SPOT peptide array binding signal intensity |
| --- | --- |
| B1 | 1 |

Target: SpHse1
Experiment: as above
In short: as §1

| Binder | SPOT peptide array binding signal intensity |
| --- | --- |
| B1 | 1 |

Target: SpLsb1
Experiment: as above
In short: as §1

| Binder | SPOT peptide array binding signal intensity |
| --- | --- |
| B1 | 10 |

Target: SpLsb4
Experiment: as above
In short: as §1

| Binder | SPOT peptide array binding signal intensity |
| --- | --- |
| B1 | 7640 |

Target: SpMyo1
Experiment: as above
In short: as §1

| Binder | SPOT peptide array binding signal intensity |
| --- | --- |
| B1 | ≤ 0 |

Target: SpNbp2
Experiment: as above
In short: as §1

| Binder | SPOT peptide array binding signal intensity |
| --- | --- |
| B1 | 3.5 |

Target: SpPex13
Experiment: as above
In short: as §1

| Binder | SPOT peptide array binding signal intensity |
| --- | --- |
| B1 | ≤ 0 |

Target: SpRvs167
Experiment: as above
In short: as §1

| Binder | SPOT peptide array binding signal intensity |
| --- | --- |
| B1 | 1510 |

Target: SpSla1-D1-D2
Experiment: as above
In short: as §1

| Binder | SPOT peptide array binding signal intensity |
| --- | --- |
| B1 | ≤ 0 |

Target: SpSla1-D3
Experiment: as above
In short: as §1

| Binder | SPOT peptide array binding signal intensity |
| --- | --- |
| B1 | 5 |
